Compound activity (PubChem)
12-LOX inh = ALOX12 (human) lipoxygenase inhibition; P18054; purified 12hLO, xylenol orange hydroperoxide absorbance; Potency, µM (top dose mostly 108 µM), inactives show top-dose activity change, negative = inhibition, usual class: inhibitors; 580,000 tested, 1.1% active; AID 1671190
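Hydroperoxide product was detected by ferrous iron/xylenol orange as the 573 to 405 nm absorbance ratio. Arachidonic acid at 40 uM (final) was turned over for 30 min at room temperature by 150 nM human 12hLO, pH 7.0 Hepes buffer, after 15 min compound preincubation.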
Sfp PPTase inh = Sfp phosphopantetheinyl transferase inhibition | Potency, µM, without a hit: largest response in the series, negative = inhibition, usual class: inhibitors | Biochemical Sfp PPTase activity, qHTS | AID 1490 | 310,000 tested, 3.5% active | Q9F4F7;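 also: the enzyme is Sfp with the accession as filed and its product quenches rhodamine fluorescence; 0% = enzyme reaction without inhibitor and -100% = no enzyme wells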
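Compounds were incubated with enzyme (final 15 nM) for 15 min at room temperature before substrate addition started the reaction. Fluorescence at 525 nm excitation, 598 nm emission was recorded immediately and after 30 minutes.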
PLK1 PBD block = blocks phosphopeptide binding to human PLK1 polo-box domain; Plk1 PBD binding of FITC phosphopeptide, fluorescence polarization; Potency, µM, without a hit: max response, negative = inhibition, actives largely listed as inhibitors; 360,000 tested, 2.8% active; P53350; AID 720504; also: series mostly up to about 57 µM; nearly all actives have a fitted effect of over 65% in size
VDR inhibitor = blocks the human vitamin D receptor; P11473; VDR-SRC2-3 peptide fluorescence polarization, 2 h; Potency, µM, for the others: max response, negative = inhibition, most hits filed as inhibitors; 400,000 tested, 0.93% active
Target sequence (P11473 whole entry, looked up): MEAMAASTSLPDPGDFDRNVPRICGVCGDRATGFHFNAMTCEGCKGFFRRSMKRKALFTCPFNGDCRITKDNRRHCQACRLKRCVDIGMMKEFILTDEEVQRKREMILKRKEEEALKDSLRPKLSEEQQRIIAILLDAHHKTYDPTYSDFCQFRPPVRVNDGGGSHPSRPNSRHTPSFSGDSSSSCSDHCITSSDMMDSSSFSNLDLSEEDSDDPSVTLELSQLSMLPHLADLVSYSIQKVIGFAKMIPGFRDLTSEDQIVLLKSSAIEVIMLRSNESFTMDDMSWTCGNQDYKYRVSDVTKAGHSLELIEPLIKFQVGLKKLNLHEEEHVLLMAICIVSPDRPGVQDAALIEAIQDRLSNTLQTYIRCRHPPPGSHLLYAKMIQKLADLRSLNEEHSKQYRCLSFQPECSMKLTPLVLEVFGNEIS
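Signal is fluorescence polarization, reporting how far test compounds block the interaction of VDR with the SRC2-3 coregulator peptide after a 2 h room-temperature incubation.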
Starred values were filed as active, the others as inactive; ? = inconclusive; . = no result given; ! = not confirmed by another sample; [ ] = remark or other dose. Only some compounds are listed: those with a hit (about 4.2% of all), similar ones and a draw of the others. Calls follow the shape of the dose curve; as a rule, active = well fitted curve in the direction sought with a large enough effect; inconclusive = small, poorly fitted or top-dose-only effect, or another doubt; inactive = no such curve, though single readings can be large; an effect the other way counts as inactive or inconclusive. Unless noted, % is scaled to controls: 0 for no effect and ±100 for the full control effect; potency is read from the fitted curve at half-maximal effect.

SMILES	12-LOX inh	Sfp PPTase inh	PLK1 PBD block	VDR inhibitor
CC1CCN(S(=O)(=O)c2ccc(NC(=S)NC(=O)c3ccc(Cl)cc3)cc2)CC1	14µM*	-19%	?	-3%
CCN1C(=S)N[C@@H](c2cccc(F)c2)C(C(=O)OC)=C1C	?	19%	-2%	-7%
NS(=O)(=O)c1ccc(NC(=S)NC(=O)/C=C/c2ccco2)cc1	-23%	20µM*	-9%	-4%
CCN(CC)CCNC(=S)NC(=O)c1cn(-c2ccccc2)nc1-c1ccc(OC)cc1	45µM*	-6%	-2%	18%
N#Cc1c(C(F)(F)F)cc(-c2cccs2)nc1SCC(=O)Nc1cccc(Br)c1	-13%	.	.	-14%
Cc1cccc(Cc2c(C)nc3nc(SCC(=O)NCc4ccco4)nn3c2C)c1	?	45µM*	-5%	-5%
OC[C@H](S)CS	.	2.2µM*	.	?
O=C1C[C@@H]2CCN(C(=O)c3ccccc3)C[C@@H]2CCN1CCN1CCOCC1	6%[176 µM]	.	.	.
COC(=O)c1ccc(COc2ccccc2/C=N/Nc2cccc(C(=O)O)c2)cc1	?	1%	-24%	-5%
COc1ccc(Nc2cc(C)c3ccccc3n2)cc1	?	8%	-8%	0%
CCCC(=O)N1Cc2ccccc2CC2(CCN(Cc3ccccc3)CC2)C1	5%[6.33 µM]	.	.	.
C=CCNC(=S)NNc1nc(N2CCCC2)nc(N2CCCC2)n1	-23%	40µM*	-15%	?
CCOC(=O)c1sc(NC(=O)CSc2n[nH]c(-c3ccccc3)n2)c(C#N)c1C	?	7.1µM*	3.8µM*	-22%
Cc1noc([C@@H](C)NC(=O)Cc2ccccc2)c1C(=O)O	18%[176 µM]	.	.	.
Nc1nc(SCC(=O)NCCCN2CCOCC2)nc2sc3c(c12)CCC3	7%[57.4 µM]	28µM*	?	-6%
NC(=S)NN=C1CCC(C2CCCCC2)CC1 (configuration not stated)	35µM*	.	-14%	-18%
NS(=O)(=O)c1ccc(NCCCn2ccnc2)c([N+](=O)[O-])c1	0%	-2%	-3%	3%
CCC1CC=CC2C1C(=O)N(Cc1ccccc1)C2c1ccoc1 (configuration not stated)	.	-15%	.	79µM*
Cc1ccccc1S(=O)(=O)N1[C@@H](c2ccc(Cl)cc2)C(C(=O)O)=CC[C@H]1c1ccc(Cl)cc1	?	.	30µM*	?
Cc1ccc(CCN2CCCCC23Cc2ccccc2CN(C(=O)CCC(=O)O)C3)cc1 (configuration not stated)	32µM*	.	.	.
COc1cc(OC)cc(C(=O)N2CCC3(CC2)NC(=O)N(c2cccc(Cl)c2)N3)c1	1.3µM*	.	.	.
C=CCn1c(N)c(C(=O)NCCC2=CCCCC2)sc1=S	18µM*	25µM*	7.5µM*	?
CCN(c1ccccc1)c1nc(=O)c2cccnc2s1	-25%	-4%	-9%	3%
O=C1/C(=C/Nc2ccc3c(c2)OCO3)CCc2ccccc21	88%	35µM*	-18%	-6%
CCNc1ccc(S(=O)(=O)N(C)C)cc1[N+](=O)[O-]	45µM*	0%	-10%	-17%
SMILES	12-LOX inh	Sfp PPTase inh	PLK1 PBD block	VDR inhibitor
Cc1cc(C)n(CC(=O)N/N=C/c2ccccn2)n1	-4%	18µM*	-6%	0%
COc1ccc(-c2noc(-c3nnn4c3COC(c3ccc(Cl)cc3)C4)n2)cc1OC (configuration not stated)	35%	.	.	.
O=C(c1ccc(-c2ccccc2Cl)o1)N1CCCCCCC1	5%	.	-1%	-17%
Cc1ccc(OCCSc2nc(NC(C)C)nc(NC(C)C)n2)cc1	-16%	-1%	-1%	-2%
S=c1[nH]c2ccc(Cl)cc2[nH]1	?	-2%	11µM*	?
COc1cc(C(=S)N2CCOCC2)cc(OC)c1OC(=O)c1ccccc1[N+](=O)[O-]	0%	8%	-16%	-10%
Cc1cccc2c1NC1(CCCC1)CC2C (configuration not stated)	0%	-6%	-10%	13%
CCOC(=O)c1cc(S(=O)(=O)Nc2ccc3c(c2)OCCO3)[nH]n1	11µM*	.	.	.
CN(Cc1ccco1)c1ncncc1-c1cccnc1	?	?	.	45µM*
Cc1cccc(OC[C@H]2C[C@@H](NC(=O)Nc3ccccc3)[C@H](O)[C@@H]2O)n1	-12%[176 µM]	.	.	.
CC(=O)Nc1ccc(SCC(=O)c2cc(C)n(-c3ccccc3)c2C)cc1	8%	-7%	-23%	-4%
O=C1CCCCCN1C(=O)c1ccc(C(=O)N2CCCCCC2=O)cc1	-3%	14%	30µM*	-2%
C[C@H](NC(=O)c1[nH]cnc1C(=O)Nc1ccc(Cl)cc1)c1ccccc1	45µM*	.	-9%	8%
COc1cc2c[n+](C)c3c4ccccc4ccc3c2cc1OC	-22%	.	-8%	-9%
COc1ccc(C2Nc3ccccc3NC3=C2C(=O)CC(C)(C)C3)cc1O (configuration not stated)	0%	16%	3.8µM*	?
COc1ccccc1NC(=S)N(Cc1ccc(C)cc1)Cc1ccccn1	-1%	45µM*	1%	-3%
CSc1ccc(/C=N/NC(=O)c2sccc2C)cc1	-6%	13%	-6%	4%
CN(Cc1cccnc1)C(=O)CCC[C@H]1NC[C@@H]2C[C@H]1CN(Cc1ccccc1)C2	17%	.	.	.
O=C(c1cccnc1)N1c2ccccc2Sc2ccccc21	0%	1%	2%	12%
CC1=C(O)C(=O)C(C2=C(O)C(=O)C(C)=C(O)C2=O)=C(O)C1=O	?	.	-6%	-18%
Cc1sc2ncnc(SCC(=O)NC(=O)c3cccn3C)c2c1C	-14%	-25%	17µM*	-12%
NNc1nc(-c2ccccc2Cl)nc2sc3c(c12)CCCC3	-23%	50µM*	-20%	8%
O=S(=O)(Nc1ccc(O)c(Sc2nc3ccccc3s2)c1)c1cc(Cl)ccc1Cl	10µM*	.	.	-2%
Cc1ccc2[nH]c(=O)c(CN(Cc3ccc4c(c3)OCO4)Cc3nnnn3Cc3ccco3)cc2c1	?	-9%	-12%	8%
N#C/C(=C\C=C\c1ccco1)C(=O)NC1CCCCCC1	13µM*	.	.	.
SMILES	12-LOX inh	Sfp PPTase inh	PLK1 PBD block	VDR inhibitor
Cc1cc(C(=O)NCCC(C)C)c2ccccc2n1	10%	4%	-4%	3%
CCCOc1ccc(/C=C/C(=O)Nc2sc(C)c(C)c2C(=O)OCC)cc1OC	-1%	.	.	16µM*
CC1(C)Cc2c(sc(NC(=S)NC(=O)c3ccccc3)c2C(=O)O)CO1	28µM*	-10%	-14%	-7%
O=C(c1ccc2c(c1)OCO2)N1CCC(Cc2nc(-c3ccc(F)cc3)no2)CC1	13%	.	.	.
Cc1ccc2c(c1)-c1c(cnc3cc(-c4ccccc4)nn13)CO2	-14%	.	.	-11%
NS(=O)(=O)c1cccc(NC(=O)c2cccc3c(Br)cccc23)c1	0%	12%	0%	-13%
CC(=C/c1ccco1)/C=N/NC(=O)c1nnn(-c2nonc2N)c1CN(C)C	-7%	-6%	6%	3%
CC(C)NC(=O)C(=O)c1cn(C)c2ccccc12	-2%	13%	1%	24%
O=C(CN1C(=O)NC2(CCOCC2)C1=O)Nc1cc(F)ccc1F	36%	.	.	.
